AmpC no deterg: qHTS Inhibitors of AmpC Beta-Lactamase (assay without detergent); P00811; AmpC nitrocefin hydrolysis, absorbance 480 nm, 0.0001% Triton; Potency, µM (doses to about 57.1 µM), without a hit: top-dose activity change, negative = inhibition, most hits filed as inhibitors; 330,000 tested, 0.52% active; AID 485341, 2010;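 also: plate controls were no compound for no effect and no enzyme for full effect; nearly all actives have a fitted effect of over 20% in size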
Target sequence (P00811 whole entry, looked up): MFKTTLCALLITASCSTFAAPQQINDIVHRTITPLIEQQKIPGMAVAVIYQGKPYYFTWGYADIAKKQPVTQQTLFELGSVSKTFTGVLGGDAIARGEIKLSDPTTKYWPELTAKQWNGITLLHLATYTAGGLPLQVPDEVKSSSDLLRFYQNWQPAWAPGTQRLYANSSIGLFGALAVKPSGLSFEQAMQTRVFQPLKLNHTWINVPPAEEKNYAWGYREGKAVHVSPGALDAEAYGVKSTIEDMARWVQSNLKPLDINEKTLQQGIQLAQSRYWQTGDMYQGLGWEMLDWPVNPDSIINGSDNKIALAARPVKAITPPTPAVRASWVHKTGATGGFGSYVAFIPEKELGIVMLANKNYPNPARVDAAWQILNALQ
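AmpC (5.3 nM in the dispensed reagent) in 20 mM phosphate pH 7.0 with 0.01% (detergent screen) or 0.0001% Triton X-100 was preincubated with compounds for 15 min at room temperature. Nitrocefin was then added from an 800 uM solution, and hydrolysis was followed at 480 nm.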
Sm TGR block: qHTS Assay for the Inhibitors of Schistosoma Mansoni Peroxiredoxins; Potency, µM (highest dose often 114 µM), for the others: at the highest dose activity change, negative = inhibition, usual class: inhibitors; AID 485364, 2010; Schistosoma mansoni thioredoxin glutathione reductase (TGR), Q962Y6; 360,000 tested, 3% active; purified TGR, DTNB reduction, TNB absorbance 405 nm; also: nearly all actives have a fitted effect of over 60% in size
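Kinetic colorimetric format: TGR-catalysed, NADPH-driven DTNB reduction monitored via TNB absorbance. Enzyme dispensed at 20 nM; compound exposure 15 min at room temperature before reaction start.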
AmpC inh detg: qHTS Inhibitors of AmpC Beta-Lactamase (assay with detergent); AmpC hydrolysis of nitrocefin, absorbance 480 nm, 0.01% Triton; AID 485294, 2010; 370,000 tested, 0.041% active; Potency, µM (highest dose often 114 µM), for the others: at the top dose activity change, negative = inhibition, actives largely listed as inhibitors; P00811;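 also: 0% = no-compound wells and -100% = no-enzyme wells; nearly all actives have a fitted effect of over 25% in size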
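20 mM phosphate pH 7.0 + 0.01% (detergent screen) or 0.0001% Triton X-100; 5.3 nM AmpC reagent; cpd preinc 15 min RT; nitrocefin (800 uM stock) to start; A480 q20 s × 4 min; Activity was normalised to no-enzyme and no-compound control wells.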
RE007 growth inh: qHTS Assay for Inhibitors of the HIV-1 protein Vpr | 360,000 tested, 0.21% active | S. pombe RE007 Vpr strain, BacTiter-Glo ATP luminescence, 24 h | Potency, µM (doses to about 92.2 µM), without a hit: at the highest dose activity change, negative = less growth, actives largely listed as inhibitors; active = well fitted falling curve with a large enough effect; inconclusive = small, poorly fitted or top-dose-only effect; inactive = no such curve, though single readings can be large or run the other way; also: nearly all actives have a fitted effect of over 50% in size
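Fission yeast RE007 carrying one integrated HIV-1 vpr copy, seeded at OD 0.01 in PMG+AL medium with 23 nL pinned compound. Grown 24 h at 30 degrees; viability read by BacTiter-Glo luminescence after 5 min.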
Giardia FBPA inh: qHTS Assay for Inhibitors of Fructose-1,6-bisphosphate Aldolase from Giardia Lamblia | purified Giardia FBPA | Potency, µM (doses to about 59.6 µM), without a hit: at the top dose activity, negative = inhibition, actives largely listed as inhibitors | 290,000 tested, 0.71% active | AID 2451, 2010; also: nearly all actives have a fitted effect of over 55% in size
Target sequence (A8B2U2 whole entry, looked up): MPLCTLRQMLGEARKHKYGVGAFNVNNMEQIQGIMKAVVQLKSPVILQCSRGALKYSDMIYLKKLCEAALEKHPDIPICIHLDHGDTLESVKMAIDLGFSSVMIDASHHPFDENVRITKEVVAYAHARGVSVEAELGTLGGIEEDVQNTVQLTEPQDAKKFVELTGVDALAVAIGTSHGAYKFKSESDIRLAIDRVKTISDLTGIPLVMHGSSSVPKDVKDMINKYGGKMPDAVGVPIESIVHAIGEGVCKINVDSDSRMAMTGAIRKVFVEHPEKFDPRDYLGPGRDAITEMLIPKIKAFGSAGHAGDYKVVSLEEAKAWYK
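Giardia FBPA (40 nM reagent) was preincubated 10 min at RT with compound (up to 57.5 uM final), then substrate plus GAPDH/TPI/NAD/arsenate coupling system with diaphorase/resazurin was added; resorufin fluorescence (525/598 nm) was read after 20 min.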
* marks the source's active call; other numbers are inactive results; ? = inconclusive; . = not tested or not shown; ! = a repeat was not active; [ ] = another dose, or the depositor's remark. Compounds with a hit are over-represented: about 3.4% of the library has one in this group of screens. Unless noted, calls follow the shape of the dose curve; as a rule, active = well fitted curve in the direction sought with a large enough effect; inconclusive = small, poorly fitted or top-dose-only effect, or another doubt; inactive = no such curve, though single readings can be large; an effect the other way counts as inactive or inconclusive. Unless noted, % is scaled to controls: 0 for no effect and ±100 for the full control effect; potency is read from the fitted curve at half-maximal effect.

SMILES	AmpC no deterg	Sm TGR block	AmpC inh detg	RE007 growth inh	Giardia FBPA inh
C/C(=N\NC(=O)c1nnn(-c2nonc2N)c1CN1CCC(C)CC1)c1cccc(Br)c1	31.1%	2.1%	1.5%	-1.2%	-19.7%
C[C@@H](c1ncncc1F)[C@](O)(Cn1cncn1)c1ccc(F)cc1F	-3.8%	0.1%	-11.0%	.	11.2%
COc1ccc(CNC(=O)Cn2cnc3c(=O)n(C)c(=O)n(C)c32)cc1	-1.1%	-11.9%	0.9%	-3.7%	-2.2%
O=C1c2cccc3cccc(c23)C(=O)N1OS(=O)(=O)c1ccc(Cl)cc1	-26.9%	-14.5%	-12.3%	-20.0%	0.5%
COC(=O)c1cc(S(=O)(=O)N2CCOCC2)c(Cl)cc1N1CCOCC1	0.5%	22.2%	0.9%	1.6%	2.8%
Cc1ccc2nc(N(Cc3cccnc3)C(=O)CCOc3ccccc3)sc2c1	.	?	-1.7%	.	.
O=C1Nc2ccccc2Oc2cc(Oc3ccccc3)ccc21	10µM*	-1.5%	-1.8%	.	.
CCOC(=O)C1=C(Cc2ccc(OC)cc2)C(=O)c2ccccc2C1=O	-31.1%	14.1µM*	0.0%	-11.9%	1.41µM*
Cc1cc(C(F)F)n2nc(C(=O)Nc3ccc(F)cc3F)nc2n1	-14.9%	-0.6%	?	4.8%	8.7%
COc1ccccc1N1C(=O)CC(N2CCN(c3ccc([N+](=O)[O-])cc3)CC2)C1=O (stereo not given)	64.6%	39.8µM*	-0.8%	4.6%	7.1%
CCC(C)[C@H](NC(=O)[C@@H]1CSC2c3ccccc3C(=O)N21)C(=O)NC1CCCC1 (stereo not given in full)	-30.5%	-11.6%	6.2%	-6.0%	.
O=CN1CCc2scc[n+]2-c2ccccc21	21.6%	?	-10.8%	-6.9%	-9.5%
CC(=O)OCCCNc1cc(Sc2ccc(C)cc2)c2nonc2c1[N+](=O)[O-]	-19.1%	8.91µM*	2.8%	3.7%	-0.2%
O=S1(=O)CC(N2CCCC2)CN1C1CCCC1 (stereo not given)	.	.	.	13.0%	.
O=C(CSc1nc(-c2ccc(F)cc2)nc2c1Cc1ccccc1O2)Nc1ccc(C(=O)O)cc1	-31.8%	-22.4%	63.1µM*	-18.9%	-9.9%
Nc1c2c(nc3ccccc13)N(C1CCCCC1)CC2	-30.6%	-4.7%	-8.0%	12.4%	?
Oc1ccc(/C(Cc2ccccn2)=N\Nc2ccccc2)c(O)c1	-49.7%	?	13.2%	21.9%	?
CCCCn1nnnc1C(c1cc2ccccc2o1)N(C)Cc1ccccc1 (stereo not given)	.	.	.	0.9%	.
COc1ccc2[nH]c(=O)c(CNc3ccccc3OC)cc2c1	-13.7%	17.8µM*	-0.2%	16.4%	?
CCNc1ccccc1CP(=O)(c1ccccc1)c1ccccc1O (stereo not given)	10.4%	0.501µM*	-8.8%	-19.0%	1.78µM*
O=S(=O)(Nc1ccc(-c2ccc(N3CCOCC3)nn2)cc1)c1ccc(Cl)c(Cl)c1	43.9%	0.4%	?	-10.1%	.
Cc1cccc(/C=C2\CCC(C3CCCC3)C2=O)c1 (stereo not given)	-28.7%	-11.2%	?	-2.0%	-1.2%
CN(C)CCSc1nc(O)c(-c2ccccc2)c(=O)n1-c1ccccc1	-10.3%	7.2%	1.9%	-3.5%	-7.3%
COc1cc2cccc(OC)c(=O)c2c(O)c1OC	-10.5%	-10.4%	?	-14.5%	-0.8%
COc1ccccc1N1CCN(C(=O)CN(C)S(=O)(=O)c2ccc3c(c2)c(=O)n(C)c(=O)n3C)CC1	176.1%	-0.6%	6.5%	11.3%	6.1%
SMILES	AmpC no deterg	Sm TGR block	AmpC inh detg	RE007 growth inh	Giardia FBPA inh
O=C(CCC1CCCC1)NNC(=O)COc1ccc(Br)cc1	-10.2%	.	.	18.2%	.
CC1(C)Cc2c(c(-c3ccco3)nc3sc4c(NCCCO)ncnc4c23)CO1	150.6%	2µM*	2.9%	0.1%	-17.9%
Cc1cc(C)cc(N(C(=O)Cn2nnc(-c3ccccc3)n2)C(C(=O)NC2CCCCC2)c2ccccn2)c1 (stereo not given)	-18.7%	-4.3%	-14.3%	14.9%	-2.3%
COc1ccccc1N1CCN(C(=O)c2nn(C)c3c2CS(=O)(=O)c2ccccc2-3)CC1	88.0%	8.91µM*!	7.0%	-12.7%	.
Cc1cc(C)cc(NC(=O)CCN2C(=O)c3ccccc3Sc3ncccc32)c1	.	39.8µM*	-1.0%	.	.
O=C1CSC(=S)N1N=Cc1ccc(Cl)cc1Cl	.	.	.	-7.1%	.
O=C(C1CCN(C2CC(=O)N(Cc3ccccc3)C2=O)CC1)N1CCCCCC1 (stereo not given)	117.9%	22.4µM*	-3.3%	?	0.9%
COc1ccc(CCNC(=O)C(=O)NCC(c2cccs2)S(=O)(=O)c2cccs2)cc1 (stereo not given)	.	28.2µM*	1.6%	.	.
O=[N+]([O-])c1cc(CN2CCOCC2)c2cccnc2c1O	-21.5%	35.5µM*	?	8.3%	14.5%
O=C(O)c1cccc2c1C(=O)c1cc([N+](=O)[O-])cc([N+](=O)[O-])c1-2	.	.	.	-8.8%	.
C/C(=N/NC(=O)c1nnn(-c2nonc2N)c1COc1ccccc1)c1ccc(O)cc1	-40.9%	-13.0%	2.6%	22.4%	-7.5%
Cc1ccc(CN(C)C(=O)c2cc(Br)c(Br)s2)o1	-28.8%	50.1µM*	-7.6%	?	-0.4%
CCOC(=O)C1CCN(Cc2cc(Cl)c3ccccc3c2O)CC1	-7.4%	4.47µM*	-12.5%	?	?
COc1cccc2cc(C(=O)NNC(=O)c3ccc(Br)cc3)c(=O)oc12	-29.9%	-25.7%	-2.7%	-0.8%	-1.9%
CCCNC(=O)CN1CCN(c2ncc(NC(=O)c3ccc(Cl)cc3)cc2C(=O)O)CC1	.	-29.3%	2.2%	.	.
Cc1c(S(=O)(=O)c2ccccn2)c(N)n(Cc2cccc(Cl)c2)c1C	-7.7%	2µM*	6.7%	-4.4%	-7.6%
CCn1nc([N+](=O)[O-])c(C(C#N)c2nc3cc(C(F)(F)F)ccc3s2)c(Cl)c1=O (stereo not given)	-20.1%	3.98µM*	?	-18.2%	1.7%
CC(C)Cc1nnc(NC(=O)C2CSC3(C)CCC(=O)N23)s1 (stereo not given)	28.4%	-17.8%	-14.6%	-3.0%	.
Nn1cc(-c2ccccc2)nc1SCC(=O)NCC(F)(F)F	-16.2%	5.2%	3.0%	-5.9%	-0.5%
O=C(/C=C/c1ccco1)N/C(=C\c1ccccc1)C(=O)NCCc1nc2ccccc2[nH]1	-29.8%	50.1µM*	-4.6%	21.8%	5.4%

Source: PubChem
